Screening results (PubChem BioAssay)
Hits are enriched below; roughly 0.8% of the tested compounds scored in any of these assays.
TDP1 block – qHTS Assay for Inhibitors of Tyrosyl-DNA Phosphodiesterase (TDP1) | 0.28% of 350,000 active | recombinant TDP1, AlphaScreen DNA substrate cleavage | Potency, µM (highest dose often 130 µM), inactives show at the highest dose activity change, negative = inhibition, actives largely listed as inhibitors; note: potency is the fitted concentration of half-maximal effect; nearly all actives have a fitted effect of over 40% in size
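Here, a 5' biotin and 3' phosphotyrosine-FITC DNA oligonucleotide reports Tdp1 activity: intact substrate bridges AlphaScreen beads, while cleavage leaves a 3' phosphate and drops signal. All incubations at room temperature.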
FEN1 inhibitor – qHTS Assay for the Inhibitors of Human Flap endonuclease 1 (FEN1); AID 588795, 2011; Potency, µM (top dose mostly 114 µM), inactives show at the top dose activity change, negative = inhibition, usual class: inhibitors; 0.35% of 390,000 active; Recombinant FEN1 flap cleavage, fluorescence, 15 min; P39748; note: potency is the fitted concentration of half-maximal effect; nearly all actives have a fitted effect of over 65% in size
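Concentration–response screening of FEN1 (10 nM): 15 min compound preincubation at room temperature, reaction started with 50 nM substrate and read at 0 and 15 min. Corrected, normalized data were fitted by a four-parameter Hill equation.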
PGK inhibitor – qHTS Assay to Find Inhibitors of Phosphoglycerate Kinase; Phosphoglycerate kinase, glycosomal (Trypanosoma brucei brucei), P07378; PGK/GAPDH coupled, Kinase-Glo luminescence, 60 min; Potency, µM (doses to about 57.5 µM), without a hit: at the top dose activity change, negative = inhibition, usual class: inhibitors; 0.043% of 380,000 active; AID 602233, 2012; note: potency is the fitted concentration of half-maximal effect; nearly all actives have a fitted effect of over 60% in size
Target sequence (P07378 whole entry, looked up): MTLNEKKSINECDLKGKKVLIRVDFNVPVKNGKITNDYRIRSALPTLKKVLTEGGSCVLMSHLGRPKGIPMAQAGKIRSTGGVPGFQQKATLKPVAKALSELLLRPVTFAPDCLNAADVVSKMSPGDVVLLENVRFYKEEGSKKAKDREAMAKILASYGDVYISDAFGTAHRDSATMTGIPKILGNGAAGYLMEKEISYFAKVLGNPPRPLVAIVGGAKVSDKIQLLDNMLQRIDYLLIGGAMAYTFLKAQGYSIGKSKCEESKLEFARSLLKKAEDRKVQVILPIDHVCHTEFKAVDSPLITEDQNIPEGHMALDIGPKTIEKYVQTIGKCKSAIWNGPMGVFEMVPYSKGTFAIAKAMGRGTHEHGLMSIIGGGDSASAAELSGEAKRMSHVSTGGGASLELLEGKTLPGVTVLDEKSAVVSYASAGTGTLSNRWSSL
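Luminescent ATP detection (Kinase-Glo Plus) follows a 60-minute room-temperature incubation, with wells lacking PGK as controls. Buffer: 100 mM TEA (pH 7.6), 5 mM MgCl2, 0.01% Tween-20. Coupling enzyme GAPDH (100 nM final) supplies unstable 1,3-BPG in-well.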
APE1 inh – qHTS Assay for Inhibitors of the Human Apurinic/apyrimidinic Endonuclease 1 (APE1); DNA repair nuclease/redox regulator APEX1 (Homo sapiens), P27695; recombinant APE1, TAMRA/BHQ-2 abasic DNA cleavage fluorescence; Potency, µM (series often up to 65.8 µM), inactives show top-dose activity change, negative = inhibition, actives largely listed as inhibitors; 0.35% of 350,000 active; AID 2517, 2012;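 note: potency is the fitted concentration of half-maximal effect; plate controls were vehicle for no effect and reference inhibitor for full effect; nearly all actives have a fitted effect of over 55% in size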
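Step 1: APE1 (0.75 nM) with compound, 15 min RT. Step 2: add 50 nM fluorophore/quencher THF duplex. Step 3: three fluorescence reads 60 s apart (525/598 nm); read 3 minus read 1 = reaction progress.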
PI4K2A block – qHTS for small molecular inhibitors of PI4K2A; Phosphatidylinositol 4-kinase type 2-alpha (Homo sapiens), Q9BTU6; purified PI4K2A, ADP-Glo luminescence, 1 h; active compounds read low; activity change, negative = inhibition, % at 76.9 µM; 0.13% of 420,000 active; AID 1346378, 2018; in the data active = activity change below about -50%; inconclusive = mostly about -30% to -49%;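 note: -100% = wells without enzyme as full effect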
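ADP-Glo luminescence measured ADP generated by PI4K2A enzyme (4 ug/mL before mixing) with 1.2 mM PI substrate (pre-mix) and 300 microM ATP (pre-mix). Tris pH7.5 buffer with MgCl2, Triton X-100; 1 h reaction at ambient temperature.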
Tb PFK block – qHTS Assay to Find Inhibitors of T. brucei phosphofructokinase. ATP-dependent 6-phosphofructokinase (Trypanosoma brucei brucei), O15648. T. brucei PFK, ADP-Glo luminescence. Potency, µM (titrated, usually from 57.5 µM), without a hit: at the top dose activity, negative = inhibition, actives largely listed as inhibitors. 0.17% of 330,000 active;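 note: potency is the fitted concentration of half-maximal effect; 0% = uninhibited 1x PFK enzyme wells and -100% = no-enzyme wells; nearly all actives have a fitted effect of over 60% in size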
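1.25 nM PFK with 0.5 mM F6P and 0.1 mM ATP in 0.1 M TEA pH 8.0, 5 mM MgCl2, incubated 45 min at room temperature; ADP measured by ADP-Glo luminescence; compounds titrated up to 57 uM.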
Numbers without * were called inactive; [ ] = dose if it differs, or a comment. Unless noted, calls come from the whole dose curve; as a rule, active = well fitted curve in the direction sought with a large enough effect; inconclusive = small, poorly fitted or top-dose-only effect, or another doubt; inactive = no such curve, though single readings can be large; an effect the other way counts as inactive or inconclusive. Unless noted, % is set by controls: 0 for no effect and ±100 for the full control effect.

O=C(O)CSc1ccc(NC(=O)Nc2ccccc2F)cc1 was read as TDP1 block 4%, FEN1 inhibitor 16%, PGK inhibitor 4%, APE1 inh 0%, PI4K2A block -54* and Tb PFK block -5%.
`NS(=O)(=O)c1ccc(CCNC(=O)CCS(=O)(=O)c2ccc(Br)cc2)cc1` gave FEN1 inhibitor 11%, APE1 inh -39%, PI4K2A block -4 and Tb PFK block 15µM*.
CC1=NN(c2ccccc2)C(=O)/C1=C/c1ccc(-c2ccc(C)c(C(=O)O)c2)o1 was read as FEN1 inhibitor 18µM*, PGK inhibitor -20% and PI4K2A block -12.
For O=C1c2ccccc2C(=O)N1c1cccc(Cl)c1 the results were TDP1 block 0%.
For COc1ccc(/C=C/c2nc3ccccc3n2C)cc1 the results were TDP1 block 5%, FEN1 inhibitor -15%, PGK inhibitor inconclusive, APE1 inh -6%, PI4K2A block -88* and Tb PFK block inconclusive.
`CCOC(=O)c1c(/N=C/c2ccc(OC)cc2O)sc2c1CCN(C)C2` gave TDP1 block 1%, FEN1 inhibitor -23%, PGK inhibitor 9%, APE1 inh 7%, PI4K2A block 0 and Tb PFK block 0%.
For O=C(N/N=C/c1sc(=O)n(Cc2ccc(Br)cc2)c1Cl)c1ccco1 the results were TDP1 block 40µM*, FEN1 inhibitor inconclusive, PGK inhibitor -23%, APE1 inh inconclusive, PI4K2A block 14 and Tb PFK block -6%.
Screening COc1cc2oc(-c3ccccc3)cc(=O)c2cc1OC returned TDP1 block 12%[56.1 µM] and APE1 inh -4%.
For CCCC[n+]1c2ccccc2cc2ccccc21 the results were FEN1 inhibitor 79µM*, PGK inhibitor 2%, APE1 inh -22%, PI4K2A block 25 and Tb PFK block -29%.
Screening O=C(NN(C(=O)c1ccccc1)c1ccccc1)c1ccccc1 returned TDP1 block 71µM*, FEN1 inhibitor -3%, PGK inhibitor inconclusive, APE1 inh -11%, PI4K2A block -8 and Tb PFK block inconclusive.
`O=C1c2ccccc2C(=O)N1c1ccccc1O` gave TDP1 block 1%.
Screening COc1ccc(C2Nc3ccccc3C(=O)N2Cc2ccccn2)cc1COc1ccc(NC(C)=O)cc1 (configuration not stated) returned TDP1 block -11%.
`COc1cc2ccccc2cc1C(=O)NC(=S)Nc1ccc(C(=O)O)cc1` gave TDP1 block 50µM*, FEN1 inhibitor inconclusive, PGK inhibitor -8%, APE1 inh 25%, PI4K2A block 1 and Tb PFK block -1%.
Screening COc1ccccc1-c1nc(-c2ccccn2)no1 returned TDP1 block -1%, FEN1 inhibitor -1%, PGK inhibitor inconclusive, APE1 inh 0%, PI4K2A block -64* and Tb PFK block inconclusive.
Screening O=C(O)c1ccc(NC(=S)NC(=O)c2ccc(-c3ccc(Br)cc3)o2)cc1 returned TDP1 block 14µM*, FEN1 inhibitor -10%, PGK inhibitor inconclusive, APE1 inh -58%, PI4K2A block -1 and Tb PFK block -5%.
Screening O=C1NN(c2ccccc2)C(=O)/C1=C/c1ccc(-c2ccc(C(=O)O)cc2)o1 returned FEN1 inhibitor 50µM*, PGK inhibitor -18%, APE1 inh -32%, PI4K2A block 0 and Tb PFK block 1%.
COc1ccc2nc(-c3cccc(F)c3)sc2c1 was read as APE1 inh -1%.
Screening O=C1CC(c2ccco2)CC(O)=C1C=Nc1cc(Cl)cc(Cl)c1 (configuration not stated) returned TDP1 block -8%, FEN1 inhibitor inconclusive, PGK inhibitor -2%, APE1 inh inconclusive, PI4K2A block -4 and Tb PFK block -23%.
For CCC[n+]1c2ccccc2cc2ccccc21 the results were FEN1 inhibitor inconclusive, PGK inhibitor -7%, APE1 inh 38%, PI4K2A block 27 and Tb PFK block -1%.
Screening Cc1cc(NS(=O)(=O)c2ccc(Nc3nc(-c4ccc(C)c(C)c4)cs3)cc2)no1 returned TDP1 block 0%, FEN1 inhibitor -15%, PGK inhibitor -3%, APE1 inh 1%, PI4K2A block -5 and Tb PFK block 27%.
For CC(=O)Nc1cc(OC(C)=O)c2nonc2c1OC(C)=O the results were TDP1 block -3%, FEN1 inhibitor -2%, PGK inhibitor -24%, APE1 inh inconclusive, PI4K2A block -53* and Tb PFK block 1%.
Nc1cc(S(=O)(=O)N2CCN(S(=O)(=O)c3ccc4c(c3)OCCO4)CC2)ccn1 was read as TDP1 block -3%.
Screening C=C(C)C(=O)Nc1cccc(C2=NOC3(C2)C[C@@H](C(N)=O)N(C(=O)c2cc([N+](=O)[O-])cc([N+](=O)[O-])c2C)C3)c1 (some centres not stated) returned FEN1 inhibitor 1%, PGK inhibitor 11µM*, APE1 inh -4%, PI4K2A block -4 and Tb PFK block inconclusive.
CCC(=O)Nc1ccc(OCc2cc(C3Nc4ccccc4C(=O)N3Cc3ccccc3)ccc2OC)cc1 (configuration not stated) was read as TDP1 block 1%.
For O=C(Nc1ccc(N2CCOCC2)cc1)c1ccc2nc(-c3ccco3)c(-c3ccco3)nc2c1 the results were TDP1 block 6%, FEN1 inhibitor 11%, PGK inhibitor 0%, APE1 inh -6%, PI4K2A block -4 and Tb PFK block -1%.
`O=S1(=O)N=C(Oc2ccccc2Br)c2ccccc21` gave TDP1 block 3%.
COc1cccc(C(=O)OCC(=O)NC23CC4CC(CC(C4)C2)C3)c1 was read as TDP1 block -6%, FEN1 inhibitor -7%, PGK inhibitor -8%, APE1 inh 10%, PI4K2A block 2 and Tb PFK block 0%.
Screening CN(C)c1ccc(/C=C2\C=Cc3ccccc32)cc1F returned FEN1 inhibitor 6%.
`COc1cc(C2Nc3cccc4cccc(c34)N2)cc(OC)c1OC(C)=O` gave TDP1 block 0%, FEN1 inhibitor 32µM*, PGK inhibitor -18%, APE1 inh 4%, PI4K2A block -18 and Tb PFK block -3%.
